In PubChem BioAssay (NCI):
Compounds without any hit were thinned out: in the full panel of roughly 83,000, 20% have a hit.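 Plates (96-well) were seeded with cells, treated with compound at one concentration, and incubated for 48 hours before percent growth was determined.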 Values without a mark were called inactive. Activity calls are given as the source filed them. How the source made its calls: active means growth percent below 10; inactive means the rest.

Assays:
Experiment in all cases: NCI-60 one-dose screen, 48 h (100 = growth as untreated, 0 = no growth, -100 = all killed)
Settings in all cases: 10 µM unless noted
BT-549 breast = tested on: BT-549 breast
MDA-MB-435 melanoma = tested on: MDA-MB-435 melanoma
SW-620 colon = tested on: SW-620 colon
MCF7 breast = tested on: MCF7 breast
HCT-116 colon = tested on: HCT-116 colon
HCC-2998 colon = tested on: HCC-2998 colon
KM12 colon = tested on: KM12 colon

Row | Compound | growth (BT-549 breast) | growth (MDA-MB-435 melanoma) | growth (SW-620 colon) | growth (MCF7 breast) | growth (HCT-116 colon) | growth (HCC-2998 colon) | growth (KM12 colon)
1 | COc1cc2c(c(OC)c1OC)-c1ccc(NN(C(=O)c3ccccc3)C(=O)c3ccccc3)c(=O)cc1[C@@H](NC(C)=O)CC2 (tested in a mixture with another compound) | 37.3% | -68.8% (active) | 17.1% | 24% | 12.1% | 6.05% (active) | 9.8% (active)
2 | CCCc1cccc(CCC)c1O | 117% | 106% | 104% | 113% | 115% | 100% | 112%
3 | COc1cccc(/C=C2\COc3ccc(O)c(O)c3C2=O)c1OC | 35.3% | 9.09% (active) | 4.8% (active) | 16.7% | -48.4% (active) | 78.6% | 12.9%
4 | COc1ccc(-c2nnc(COc3ccc(NC(=O)Nc4cc(C(F)(F)F)cc(C(F)(F)F)c4)cc3F)o2)cc1 | 15.5% | 7.29% (active) | 13.6% | 1.51% (active) | 2.49% (active) | 11.5% | 0.401% (active)
5 | COc1ccc(-n2nnc(C(=O)O)c2-c2cc(OC)c(OC)c(OC)c2)cc1 | 101% | 121% | 104% | 102% | 100% | 99.1% | 105%
6 | Cc1ccc(C(O)C2=CC(=O)c3ccccc3C2=O)cc1 (stereo unspecified) | 63.1% | 102% | 95% | 87.1% | 91.7% | 101% | 96%
7 | c1coc([C@@H]2C[C@@H]3Cc4ccc5ccccc5c4N2O3)c1 | 105% | 103% | 103% | 84.6% | 99.2% | 107% | 107%
8 | Cc1cc(C(=O)O)c(C)cc1C(=O)O | 103% | 113% | 114% | 96% | 105% | 95.1% | 113%
9 | CN1CCN(CC(=O)Nc2nc3c(s2)Nc2cc(Cl)c(Cl)cc2NC3=O)CC1 | 100% | 107% | 112% | 104% | 100% | 110% | 102%
10 | CCOc1nc(-c2ccccc2)cc2c(O)c(C(=O)n3nc(C)cc3C)[nH]c(=O)c12 | 99.9% | 112% | 115% | 101% | 101% | 112% | 106%
11 | S=C(c1ccccc1)N1CCN(c2cccc(Cl)c2)CC1 | 105% | 81.5% | 98.5% | 109% | 106% | 105% | 92.5%
12 | O=C(Nc1cccc([N+](=O)[O-])c1)c1cccc(C(=O)Nc2cccc([N+](=O)[O-])c2)c1 | -4.34% (active) | 83.1% | 92.8% | 68.3% | 78.4% | 88.2% | 87.6%
13 | NNC(=O)C1CC2c3ccccc3C1c1ccccc12 (stereo unspecified) | 102% | 106% | 108% | 101% | 108% | 101% | 115%
14 | C[C@]12CC[C@@H]3c4ccc(O)cc4CC[C@H]3[C@@H]1CC[C@@H]2NS(=O)(=O)c1cccc(Br)c1 | 69.2% | 48.4% | 81.4% | 37.5% | 44.2% | 89.4% | 51.2%
15 | COc1ccc(-c2nc3sccn3c2-c2ccnc(S(C)(=O)=O)n2)cc1 | 122% | 82.7% | 91.1% | 46.2% | 79.6% | -55% (active) | 75%
16 | CC(C)c1ccc(C(=O)Nc2sc3c(CN(C)C)c(O)ccc3c2C(N)=O)cc1 | 64.4% | 63% | -37.8% (active) | -16.2% (active) | -46.5% (active) | -54.6% (active) | 6.38% (active)
17 | Cc1cc(NC(=O)Nc2cccc3ccccc23)no1 | 79.9% | 101% | 109% | 84% | 95% | 104% | 112%

Row | Compound | growth (BT-549 breast) | growth (MDA-MB-435 melanoma) | growth (SW-620 colon) | growth (MCF7 breast) | growth (HCT-116 colon) | growth (HCC-2998 colon) | growth (KM12 colon)
18 | COc1cccc(C2C(C#N)=C(N)Oc3cc(OC)ccc32)c1 (stereo unspecified) | 15.8% | -47.7% (active) | 26% | 17.1% | 7.04% (active) | 0.0782% (active) | 4.36% (active)
19 | O=C1OCC/C1=C\OCCCO/C=C1\CCOC1=O | 96.9% | 104% | 109% | 104% | 109% | 114% | 114%
20 | CCN1C[C@@H](C)n2c(c(O)c3c(=O)n(Cc4ccc(F)c(Cl)c4)nc(C(=O)NC)c32)C1=O | 9.6% (active) | 27.4% | 21.1% | 53.6% | 16.3% | 14.7% | 21%
21 | COc1ccc2c(c1)nc(N)c1c3cc(OC)c(OC)cc3cn21 | 79.8% | -26.7% (active) | 34.5% | 17.5% | 27.7% | 54.5% | 26.9%
22 | COc1ccc(-c2oc3cc(O)c(OC)c(O)c3c(=O)c2OC)cc1O | -4.89% (active) | -45.9% (active) | 19.2% | 19% | 2.2% (active) | 90.1% | 2.13% (active)
23 | CC(C)C(=O)Cc1cnccn1 | 110% | 101% | 102% | 103% | 109% | 104% | 112%
24 | COc1ccc2c(c1)C(=O)/C(=C/c1ccc([N+](=O)[O-])s1)O2 | -52.9% (active) | -70.4% (active) | -69.7% (active) | 3% (active) | -0.508% (active) | -6.91% (active) | -19.3% (active)
25 | CC12CCC3C(CCC4CC(=O)/C(=C\O)CC43C)C1CCC(=O)O2 (stereo unspecified) | 112% | 110% | 110% | 102% | 100% | 101% | 115%
26 | O=C(CCc1nnc2sc(-c3ccc(Cl)cc3Cl)nn12)c1nc2ccccc2[nH]1 | -28.2% (active) | -39.7% (active) | -34.3% (active) | -40.7% (active) | -84.7% (active) | -90.3% (active) | -27% (active)
27 | Clc1ccc2c(Nc3ccc4oc(NCCN5CCCC5)nc4c3)ccnc2c1 | 95.1% | 101% | 78.4% | 68.9% | 55.7% | 76% | 81.7%
28 | N#CCNc1ccccc1N | 87.2% | 106% | 100% | 88.8% | 85.3% | 96.9% | 94%
29 | [O-]/[N+](=C\C=C\c1ccccc1)c1ccccc1 | 109% | 108% | 104% | 96.3% | 102% | 103% | 100%
30 | Oc1ccc(Cc2ccc(O)c(C3CC(c4ccc(Cl)cc4)=NN3)c2)cc1C1CC(c2ccc(Cl)cc2)=NN1 (stereo unspecified) | 36.2% | 3.35% (active) | 13.6% | 17.5% | 1.4% (active) | 11.3% | 12%
31 | COc1ccc(-c2nn(-c3cccc(Cl)c3)cc2C2CC(c3ccccc3)=NN2C(C)=O)cc1 (stereo unspecified) | 74.7% | 88.5% | 73.6% | 68% | 60.9% | 95.4% | 96.4%
32 | NC(N)=NC(N)=NCCCc1ccccc1 | 49.5% [100 µM] | 60.5% [100 µM] | 77.8% [100 µM] | 59.2% [100 µM] | 50.6% [100 µM] | 68.5% [100 µM] | 78.1% [100 µM]
33 | COc1cc(NC(=O)c2cc3ccccc3cc2O)c(OC)cc1Cl | -24.3% (active) | 3.67% (active) | 17.5% | 2.91% (active) | -21.3% (active) | -40.4% (active) | 5.63% (active)
